Inconclusive results are not listed. Active and inactive are the calls of the source. Rule as the data show it, unless noted: active = inhibition above about 80%; inactive = the rest.
What was measured:
[1] = growth inhibition, single agents and combos, LFS_MB_1R, cell-based, cisplatin or BGB combos, synergistic combos for chromothripsis tumors (AID 1671452); details: LFS_MB_1R medulloblastoma cells, stronger effect = higher value;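 also: cells exposed for 96 hours before readout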
[2] = growth inhibition, single agents and combos, CRL2098, cell-based, BGB or cisplatin IC20 combos, synergistic combos for chromothripsis tumors (AID 1671454); details: CRL2098 osteosarcoma cells, drug combinations, stronger effect = higher value;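 also: cells exposed for 96 h before readout; 0% = vehicle DMSO and 100% = killing by high DMSO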
[3] = growth inhibition, single agents and combos, HD-MB03, cell-based, BGB or cisplatin IC20 combos, synergistic combos for chromothripsis tumors (AID 1671455; in the data active = inhibition above about 83%;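 also: 0% = vehicle DMSO and 100% = high DMSO as cytotoxic control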); details: HD-MB03 medulloblastoma cells, stronger effect = higher value
[4] = growth inhibition, single agents and combos, UWB1.289, cell-based, BGB or cisplatin combos, synergistic combos for chromothripsis tumors (AID 1671456); details: UWB1.289 ovarian carcinoma cells, stronger effect = higher value;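 also: cells exposed to compound for four days; 0% = vehicle DMSO and 100% = killing by high DMSO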
[5] = growth inhibition, single agents and combos, LFS_MB_2R, cell-based, cisplatin combos, synergistic combos for chromothripsis tumors (AID 1671457); details: LFS_MB_2R medulloblastoma cells, stronger effect = higher value;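 also: cells exposed to compound for four days before readout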
[6] = growth inhibition, MDA-MB-436, cell-based, BGB or cisplatin combos, synergistic combos for chromothripsis tumors (AID 1671458; call rule not given here;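 also: cells exposed for 96 hours; 0% = vehicle DMSO and 100% = killing by high DMSO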); details: MDA-MB-436 breast carcinoma growth inhibition, drug combinations, stronger effect = higher value
[7] = UWB1.289_BRCA1 ovarian cancer growth, cell-based, BGB or cisplatin combinations (AID 1671459); details: UWB1.289 BRCA1 ovarian carcinoma, drug combinations, stronger effect = higher value
[8] = drug combination toxicity in non-malignant astrocytes – cell-based, BGB or cisplatin IC20 combos, cytotoxicity control for chromothriptic childhood tumor combination screen (AID 1671460); details: Human astrocytes, viability inhibition, drug combinations, at 0.5 µM, stronger effect = higher value;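 also: cells exposed to compounds for 96 hours before viability readout; 0% = vehicle and 100% = killing control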
[9] = BT084 cell growth, single and combined drugs, ICGC_MB145, cisplatin and BGB IC40 combos (AID 1671461); details: BT084 medulloblastoma cells, drug combinations, stronger effect = higher value;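 also: cells exposed to drugs for 96 hours; 0% = vehicle DMSO and 100% = high DMSO full killing control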
[10] = RCMB18 cell growth, single agent and combined, cisplatin and BGB IC40 combos (AID 1671462); details: RCMB18 medulloblastoma cells, stronger effect = higher value;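 also: cells exposed to compound for four days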
[11] = CRL1545 cell growth, single agent and combined, cisplatin and BGB IC20 combos (AID 1671464); details: CRL1545 osteosarcoma cells, stronger effect = higher value;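 also: cells exposed to compound for 96 hours before readout; 0% = vehicle DMSO and 100% = high DMSO killing control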
[12] = target: ATP-dependent translocase ABCB1 (Homo sapiens) (UniProt P08183); assay: P-glycoprotein substrate transport blockade – cell-based (AID 377; in the data active = fluorescence slope change above about 50%); details: MDR1-expressing cells, fluorescent substrate accumulation slope; stronger effect = higher value; concentration not given here
Sequence of ATP-dependent translocase ABCB1 (Homo sapiens) (P08183 whole entry, looked up): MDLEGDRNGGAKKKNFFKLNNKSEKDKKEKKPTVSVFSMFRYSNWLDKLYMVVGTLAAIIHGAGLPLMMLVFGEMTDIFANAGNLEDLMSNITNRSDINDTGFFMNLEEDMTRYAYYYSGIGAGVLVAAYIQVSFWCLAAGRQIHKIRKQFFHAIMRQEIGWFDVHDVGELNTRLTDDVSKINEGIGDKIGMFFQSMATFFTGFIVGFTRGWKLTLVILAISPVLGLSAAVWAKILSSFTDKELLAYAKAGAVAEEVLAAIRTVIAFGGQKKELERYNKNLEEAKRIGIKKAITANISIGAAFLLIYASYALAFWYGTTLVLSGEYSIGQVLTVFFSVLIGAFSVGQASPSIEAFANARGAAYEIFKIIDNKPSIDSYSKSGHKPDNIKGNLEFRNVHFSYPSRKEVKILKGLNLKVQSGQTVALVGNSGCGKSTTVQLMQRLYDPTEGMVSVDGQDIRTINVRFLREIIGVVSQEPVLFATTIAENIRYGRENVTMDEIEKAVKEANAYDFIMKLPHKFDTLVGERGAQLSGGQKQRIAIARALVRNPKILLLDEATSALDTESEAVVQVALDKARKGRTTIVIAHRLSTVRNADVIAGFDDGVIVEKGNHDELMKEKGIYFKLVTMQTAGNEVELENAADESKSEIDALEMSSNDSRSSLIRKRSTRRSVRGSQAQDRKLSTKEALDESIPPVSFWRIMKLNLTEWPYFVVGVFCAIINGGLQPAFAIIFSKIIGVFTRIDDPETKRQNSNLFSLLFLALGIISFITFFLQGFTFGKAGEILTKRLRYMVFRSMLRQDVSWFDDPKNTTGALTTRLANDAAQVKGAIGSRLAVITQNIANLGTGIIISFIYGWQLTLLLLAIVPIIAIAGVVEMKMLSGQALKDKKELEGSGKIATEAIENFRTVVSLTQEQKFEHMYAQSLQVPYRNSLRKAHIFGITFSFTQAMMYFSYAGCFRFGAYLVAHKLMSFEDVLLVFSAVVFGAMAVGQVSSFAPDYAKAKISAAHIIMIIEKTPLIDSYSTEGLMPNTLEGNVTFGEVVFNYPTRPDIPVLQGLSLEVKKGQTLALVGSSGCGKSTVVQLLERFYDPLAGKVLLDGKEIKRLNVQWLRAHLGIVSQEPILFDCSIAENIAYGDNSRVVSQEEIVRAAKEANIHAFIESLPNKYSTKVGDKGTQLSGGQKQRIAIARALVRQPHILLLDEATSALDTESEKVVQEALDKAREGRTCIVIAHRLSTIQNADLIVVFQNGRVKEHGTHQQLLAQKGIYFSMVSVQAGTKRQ

[13] = blockers of biotin-polyQ monomer incorporation into aggregates – biochemical, solid-phase synthetic aggregates, QA3 (AID 1585; call rule not given here); details: polyQ aggregate elongation; EC50: measured here: elongation inhibition potency; inhibition: at 100 µM, stronger effect = higher value
[14] = rescue of PC12 cells from polyQ htt toxicity – LDH release (AID 1610); details: PC12 mutant huntingtin toxicity, final LDH at 4 uM, stronger effect = lower value
[15] = glutamate excitotoxicity neuroprotectants – cell-based, TUNEL DNA degradation staining, MNGlu (AID 1594; call rule not given here); details: motor neurons, glutamate-induced death, at 1 µM, stronger effect = higher value
[16] = test system: Hepatitis C virus NS3 helicase; assay: blockers of NS3h binding to ssDNA – biochemical, fluorescence polarization, LOPAC1280 library, primary screen (AID 687035; in the data active = inhibition above about 37%); details: Purified HCV NS3 helicase, Cy5-dT15 ssDNA binding fluorescence polarization; stronger effect = higher value; concentration not given here
[17] = compounds altering Cy5-DNA-NS3h complex signal – biochemical, LOPAC1280, artefact control for HCV NS3 helicase inhibitor project (AID 687037; call rule not given here); details: Cy5-DNA-NS3h complex fluorescence interference counterscreen
[18] = measured here: combination with cisplatin, at 0.5 µM
[19] = measured here: combination with cisplatin, at 5 µM

O=C(Nc1ccccc1)c1ccccc1O
inhibition ([1]; at 0.5 µM): -12.4% (inactive)
inhibition ([1]; measured here: combination with BGB IC40, at 0.05 µM): -23.1%
inhibition [1, 18]: -15.5%
inhibition [1, 19]: 13.9%
inhibition ([2]; at 0.5 µM): -8.88% (inactive)
inhibition ([2]; measured here: combination with BGB at IC20, at 0.5 µM): -7.52%
inhibition ([2]; measured here: combination with cisplatin at IC20, at 0.5 µM): 4.38%
inhibition ([3]; at 0.5 µM): -0.28% (inactive)
inhibition ([3]; measured here: combo with BGB at IC20, at 0.5 µM): 1.59%
inhibition ([3]; measured here: combo with cisplatin at IC20, at 0.5 µM): -2.6%
inhibition ([4]; at 0.5 µM): 10.7% (inactive)
inhibition ([4]; measured here: inhibition with BGB combination, at 0.05 µM): 0.707%
inhibition ([4]; measured here: inhibition with cisplatin combination, at 0.05 µM): -5.75%
inhibition ([5]; at 0.5 µM): 6.25% (inactive)
inhibition [5, 18]: 7.79%
inhibition [5, 19]: 26.7%
inhibition ([6]; at 0.5 µM): -7.25% (inactive)
inhibition ([6]; measured here: BGB combination, at 0.5 µM): -6.93%
inhibition ([6]; measured here: BGB combination, at 5 µM): 9.41%
inhibition ([6]; measured here: cisplatin combination, at 0.5 µM): -18%
inhibition ([6]; measured here: cisplatin combination, at 5 µM): 28.1%
inhibition ([7]; BGB combination, concentration series, at 5 µM): 20.8%
inhibition ([7]; at 0.5 µM): 4.85% (inactive)
inhibition ([7]; cisplatin combination, concentration series, at 5 µM): 20.1%
inhibition [8]: 6.87% (inactive)
inhibition ([8]; measured here: combo with BGB IC20): 7.24%
inhibition ([8]; measured here: combo with cisplatin IC20): 10.9%
inhibition ([9]; at 0.5 µM): 1.08% (inactive)
inhibition ([9]; cisplatin combination, at 0.5 µM): 7.73%
inhibition ([9]; cisplatin combination, at 5 µM): -4.41%
inhibition ([9]; measured here: BGB IC40 combination 0.05 uM, at 0.05 µM): 23%
inhibition ([9]; single agent, at 5 µM): 16.7%
inhibition ([10]; at 0.5 µM): 11.8% (inactive)
inhibition ([10]; cisplatin combo, at 5 µM): 41.7%
inhibition ([10]; measured here: BGB IC40 combination, at 0.05 µM): -1.52%
inhibition [10, 18]: 26.1%
inhibition ([10]; single agent, at 5 µM): 5.55%
inhibition ([11]; at 0.5 µM): -2.83% (inactive)
inhibition ([11]; measured here: with BGB IC20 combination, at 0.5 µM): 17.8%
inhibition ([11]; measured here: with cisplatin IC20 combination, at 0.5 µM): -13.1%
inhibition ([11]; single agent, at 0.05 µM): 12.8%
inhibition ([11]; single agent, at 5 µM): 42.5%

CCC[C@@H]1C[C@@H](C(=O)N[C@@H](C2O[C@H](SC)[C@H](O)[C@@H](O)[C@H]2O)[C@H](C)Cl)N(C)C1 (some centres not stated)
fluorescence slope change [12]: 138% (active)

O=C(O)Cc1cc(I)c(Oc2ccc(O)c(I)c2)c(I)c1
fluorescence slope change [12]: 75.2% (active)

C#C[C@]1(O)CCC2C3CCc4cc(O)ccc4C3CC[C@@]21C (some centres not stated)
EC50 [13]: 129 µM
inhibition [13]: 58.5% (active)

COc1ccc(C[C@H](N)C(=O)N[C@@H]2[C@@H](CO)OC(n3cnc4c(N(C)C)ncnc43)[C@@H]2O)cc1 (some centres not stated)
normalised LDH release [14]: 1

CC(C)CC1C(=O)N2CCC[C@H]2C2(O)O[C@](NC(=O)C3C=C4c5cccc6[nH]c(Br)c(c56)C[C@H]4N(C)C3)(C(C)C)C(=O)N12 (some centres not stated)
normalised LDH release [14]: 0.995

CC1(C)O[C@@H]2CC3C4C[C@H](F)C5=CC(=O)C=CC5(C)C4C(O)CC3(C)[C@]2(C(=O)CO)O1 (some centres not stated)
normalised LDH release [14]: 0.689

CC(C)[C@@H]1CC[C@@H](C)C[C@H]1O
protection [15]: 54% (active)

C[C@]12C=CC(=O)C=C1CCC1C2[C@@H](O)C[C@@]2(C)C1CC[C@]2(O)C(=O)CO (some centres not stated)
protection [15]: 55% (active)

CO/N=C(/C(=O)N[C@@H]1C(=O)N2C(C(=O)O)=C(COC(C)=O)CS[C@H]12)c1csc(N)n1
normalised LDH release [14]: 0.958
inhibition [16]: 6% (inactive)
fluorescence ratio (interference) [17]: 1 (inactive)

CN[C@@H]1[C@H](OC2[C@H](O[C@H]3[C@H](O)[C@@H](O)[C@H](N=C(N)N)[C@@H](O)[C@@H]3N=C(N)N)O[C@@H](C)[C@]2(O)C=O)O[C@@H](CO)[C@H](O)[C@H]1O (some centres not stated)
normalised LDH release [14]: 0.965

NC(N)=N/N=C\c1c(Cl)cccc1Cl
inhibition [16]: 0% (inactive)
fluorescence ratio (interference) [17]: 1 (inactive)

Source: PubChem BioAssay
